In PubChem BioAssay:
Activity calls are given as the source filed them. Unless noted, how the calls were made is not given here.

Legend:
[1] = resazurin metabolic signal in HepG2 cells – cell-based, resazurin fluorescence, 24 h, PK04 Diversity Set, profiling panel (AID 1172); conditions: HepG2 viability, higher = more signal
[2] = budding yeast growth changes without added modifier – OD600, strain BY4716, 24 h, basal condition, primary screen (AID 1173); conditions: S. cerevisiae BY4716 growth, OD600, 24 h; higher = more signal, called active from +8 up or from −8 down
[3] = viability profiling in MM1S myeloma cells – cell-based, resazurin fluorescence, basal, 24 h, PK04 Diversity Set, profiling panel (AID 1174); conditions: higher = more signal, called active from +8 up or from −8 down;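 further: MM1S multiple myeloma cell line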
[4] = molecular target: Dihydroorotate dehydrogenase (quinone), mitochondrial (Plasmodium falciparum (isolate 3D7)) (UniProt Q08210); assay: inhibition of P. falciparum DHODH – biochemical, C-terminal His tag, absorbance 600 nm, primary screen (AID 1175); conditions: PfDHODH enzyme, DCIP absorbance 600 nm; higher = more signal, called active from +8 up or from −8 down;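 further: recombinant parasite enzyme with a five histidine tag at its C terminus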
[5] = inhibition of PAO1 biofilm formation – strain PAO1, LB-PBS medium, absorbance 600 nm, primary screen (AID 1176); conditions: P. aeruginosa PAO1 growth/biofilm, A600, 12 h; higher = more signal
[6] = growth modulation of vineyard yeast isolate – strain RM11-1a, OD600, basal, 24 h, primary screen (AID 1177);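 further: cultures grown under basal conditions with no added stressor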; conditions: S. cerevisiae RM11-1a growth, OD600, 24 h; higher = more signal, called active from +8 up or from −8 down
[7] = growth of efflux-deficient E. coli DRC39 – strain DRC39, OD650, 24 h, E. coli filamentation inducers, primary screen (AID 1178);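 further: growth measured as culture turbidity by optical density at 650 nm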; conditions: E. coli DRC39 acrAB, higher = more signal, called active from +8 up or from −8 down
[8] = growth of efflux-deficient E. coli DRC39 – strain DRC39, OD650, 48 h, E. coli filamentation inducers, primary screen (AID 1179);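 further: screen aims at cell division blockers that make cells filament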; conditions: E. coli DRC39 delta-acrAB growth, higher = more signal, called active from +8 up or from −8 down
[9] = viability profiling in RPMI8226 myeloma cells – cell-based, resazurin fluorescence, basal, 24 h, PK04 Diversity Set, profiling panel (AID 1180); conditions: higher = more signal;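 further: RPMI8826 multiple myeloma cell line at 5000 cells per well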
[10] = molecular target: E3 ubiquitin-protein ligase XIAP (Homo sapiens) (UniProt P98170); assay: small molecules binding XIAP protein – biophysical, small-molecule microarray, fluorescence 635 nm, primary screen (AID 1181); conditions: higher = more signal;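 further: score merges 667 nm emission and signal to noise over triplicate slides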
[11] = system: XIP peptide (Xip251-270) binding; assay: XIP fragment 251-270 binding compounds – biochemical, small-molecule microarray, fluorescence 635/667 nm, 0.1 µg/mL protein, primary screen (AID 1182); conditions: fluorescent protein binding, 635 nm, higher = more signal, called active from +8 up or from −8 down
XIP peptide (Xip251-270) = assay: compounds binding XIP fragment 251-270 – biochemical, small-molecule microarray, fluorescence 635/667 nm, 0.5 µg/mL protein, primary screen (AID 1183); conditions: fluorescence 635 nm, higher = more signal
[12] = blood-stage malaria parasite viability loss – strain 3D7, DAPI fluorescence, 100 nL, primary screen (AID 1184);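 further: parasites grown inside human red blood cells in medium with human serum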; conditions: P. falciparum 3D7 growth, 3 d, higher = more signal
[13] = molecular target: Homeobox protein Hox-A13 (Mus musculus) (UniProt Q62424); assay: disruptors of Hoxa13 oligonucleotide interaction – biochemical, fluorescence polarization, labeled oligonucleotide, primary screen (AID 1185); conditions: Hoxa13:DNA binding, 15 min, higher = more signal, called active from +8 up or from −8 down
[14] = blockers of DNA damage checkpoint Chk1 activation – imaging, HeLa, hydroxyurea, phospho-Chk1 antibody, percent positive cells, primary screen (AID 1186); conditions: hydroxyurea-induced phospho-Chk1 immunofluorescence imaging, higher = more signal
[15] = blockers of DNA damage checkpoint Chk1 activation – imaging, HeLa, hydroxyurea, phospho-Chk1 nuclear intensity, primary screen (AID 1187); conditions: hydroxyurea-induced phospho-Chk1 immunofluorescence imaging, higher = more signal

Dihydroorotate dehydrogenase (quinone), mitochondrial (Plasmodium falciparum (isolate 3D7)), sequence (Q08210 whole entry, looked up): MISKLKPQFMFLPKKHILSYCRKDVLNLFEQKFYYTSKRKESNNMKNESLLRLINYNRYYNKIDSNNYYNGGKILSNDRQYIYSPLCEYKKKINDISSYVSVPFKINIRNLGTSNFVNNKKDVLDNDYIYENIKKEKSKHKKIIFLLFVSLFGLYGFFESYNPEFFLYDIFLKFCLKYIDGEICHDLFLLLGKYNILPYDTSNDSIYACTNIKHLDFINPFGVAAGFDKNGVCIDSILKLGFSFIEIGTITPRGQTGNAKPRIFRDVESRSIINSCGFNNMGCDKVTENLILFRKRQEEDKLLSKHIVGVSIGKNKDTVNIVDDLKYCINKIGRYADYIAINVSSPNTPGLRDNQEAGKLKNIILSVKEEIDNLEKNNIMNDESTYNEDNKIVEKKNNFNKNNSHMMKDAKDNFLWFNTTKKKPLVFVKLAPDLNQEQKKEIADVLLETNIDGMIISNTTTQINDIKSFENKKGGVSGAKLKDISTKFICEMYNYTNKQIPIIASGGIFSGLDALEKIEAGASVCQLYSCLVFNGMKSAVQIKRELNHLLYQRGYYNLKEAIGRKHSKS
E3 ubiquitin-protein ligase XIAP (Homo sapiens), sequence (P98170 whole entry, looked up, the tested form may be a part): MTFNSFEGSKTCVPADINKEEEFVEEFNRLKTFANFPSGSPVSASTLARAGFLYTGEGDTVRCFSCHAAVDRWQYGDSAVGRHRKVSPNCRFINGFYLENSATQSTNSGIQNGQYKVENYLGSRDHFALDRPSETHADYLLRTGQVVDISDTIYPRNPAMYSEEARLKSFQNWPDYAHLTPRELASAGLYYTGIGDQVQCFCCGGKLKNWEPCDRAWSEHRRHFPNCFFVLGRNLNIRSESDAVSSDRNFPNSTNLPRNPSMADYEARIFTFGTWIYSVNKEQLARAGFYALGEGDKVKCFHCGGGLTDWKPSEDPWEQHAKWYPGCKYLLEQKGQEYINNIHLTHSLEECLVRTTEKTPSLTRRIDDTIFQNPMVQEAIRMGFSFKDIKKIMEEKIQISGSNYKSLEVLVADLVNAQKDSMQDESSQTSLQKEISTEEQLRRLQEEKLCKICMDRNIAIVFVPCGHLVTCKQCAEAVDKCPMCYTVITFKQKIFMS
Homeobox protein Hox-A13 (Mus musculus), sequence (Q62424 whole entry, looked up): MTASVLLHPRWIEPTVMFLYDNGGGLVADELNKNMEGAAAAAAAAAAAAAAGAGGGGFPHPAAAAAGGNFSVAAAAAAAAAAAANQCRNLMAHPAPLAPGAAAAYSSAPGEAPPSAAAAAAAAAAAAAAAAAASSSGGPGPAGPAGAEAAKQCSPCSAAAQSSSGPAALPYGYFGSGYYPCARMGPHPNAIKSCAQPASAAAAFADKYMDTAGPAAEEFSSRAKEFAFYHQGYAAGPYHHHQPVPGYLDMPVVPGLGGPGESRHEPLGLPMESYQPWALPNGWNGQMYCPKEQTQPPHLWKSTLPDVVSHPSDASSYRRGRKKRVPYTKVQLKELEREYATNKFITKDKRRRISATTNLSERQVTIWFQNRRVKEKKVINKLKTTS

SMILES	z-score [1]	z-score [2]	z-score [3]	composite z-score [4]	z-score [5]	z-score [6]	z-score [7]	z-score [8]	z-score [9]	composite z-score [10]	composite z-score [11]	composite z-score (XIP peptide (Xip251-270))	z-score [12]	z-score [13]	z-score [14]	z-score [15]
O=C1O[C@H](c2ccccc2)[C@H](c2ccccc2)N2[C@H]1[C@@H](C(=O)N1CCCCCCC1)[C@]1(C(=O)Nc3ccc(C#CC4=CCCCC4)cc31)[C@H]2c1ccc(O)cc1	0.693	-0.63 (inactive)	-0.693 (inactive)	-0.744 (inactive)	0.485 (inactive)	-0.668 (inactive)	-0.182 (inactive)	-1.53 (inactive)	-0.0437	3.33	8.07 (active)	1	-1.96	3.02 (inactive)	-0.323 (inactive)	-0.649 (inactive)
COc1ccccc1CN1C(=O)c2ccccc2[C@](Cc2ccccc2I)(C(=O)NCc2ccccc2)[C@@H]1c1ccc(CO)cc1	-0.583	0.511 (inactive)	-1.05 (inactive)	-0.141 (inactive)	0.0993 (inactive)	-0.283 (inactive)	-0.331 (inactive)	0.363 (inactive)	-1.12	-0.16	-0.501 (inactive)	0.801	-0.818	-2.8 (inactive)	0.234 (inactive)	0.365 (inactive)
CN1C(=O)C2C=CC(C(O)C(c3ccccc3)c3ccccc3)N(Nc3ccccc3)C2C1=O (stereo not given)	-0.562	-2.21 (inactive)	-0.978 (inactive)	0.0016 (inactive)	1.16 (inactive)	-0.238 (inactive)	-1.31 (inactive)	-1.38 (inactive)	-1.2	0.21	0.0848 (inactive)	0.68	0.608	-4.01 (inactive)	0.535 (inactive)	-0.0171 (inactive)
O=C(NCc1ccccc1)[C@@H]1c2ccccc2C(=O)N(C2CCCCC2)[C@H]1c1ccc(CO)cc1	-0.178	0.0854 (inactive)	-0.765 (inactive)	0.0557 (inactive)	0.0993 (inactive)	0.138 (inactive)	0.0692 (inactive)	0.268 (inactive)	-1.7	0.117	0.81 (inactive)	0.732	-0.667	-2.81 (inactive)	-0.13 (inactive)	-0.296 (inactive)
Cc1ccc(S[C@]2(C(=O)NCC(C)C)CC(=O)N(Cc3ccccc3)[C@@H]2c2ccc(CO)cc2)cc1	0.408	-0.841 (inactive)	0.559 (inactive)	-0.586 (inactive)	0.525 (inactive)	-0.341 (inactive)	0.298 (inactive)	-0.667 (inactive)	0.505	0.104	1.34 (inactive)	0.404	-0.894	-2.95 (inactive)	0.306 (inactive)	-0.141 (inactive)
[N-]=[N+]=NCc1ccccc1C[C@]1(C(=O)N2CCOCC2)N=C(c2ccc(OCCCO)cc2)O[C@H]1c1ccccc1	-0.552	-0.34 (inactive)	-2.29 (inactive)	1.44 (inactive)	-0.537 (inactive)	0.328 (inactive)	0.685 (inactive)	0.694 (inactive)	-4.46	-0.0884	0.855 (inactive)	0.21	-2.38	-6.01 (inactive)	-0.638 (inactive)	-0.71 (inactive)
C=CC[C@@]1(C(N)=O)N=C(c2ccc(OCCCO)cc2)O[C@@H]1c1ccccc1N=[N+]=[N-]	0.895	-1.08 (inactive)	0.694 (inactive)	0.832 (inactive)	0.401 (inactive)	0.178 (inactive)	0.951 (inactive)	-0.0342 (inactive)	0.502	0.0896	0.868 (inactive)	0.231	-1.73	-6.09 (inactive)	-0.0626 (inactive)	0.0164 (inactive)
COCCCNC(=O)[C@@]1(Sc2ccc(C)cc2)CC(=O)N(Cc2ccccc2)[C@@H]1c1ccc(CO)cc1	0.802	0.0695 (inactive)	0.495 (inactive)	-0.0163 (inactive)	0.366 (inactive)	-0.194 (inactive)	0.234 (inactive)	0.127 (inactive)	1.01	-0.0492	-0.496 (inactive)	0.841	-0.471	-2.81 (inactive)	-0.24 (inactive)	-0.283 (inactive)
COCCOC(=O)N1C(=O)[C@@]2(c3cc(C#CCCO)ccc31)[C@H](c1ccc(O)cc1)N1[C@H](c3ccccc3)[C@H](c3ccccc3)OC(=O)[C@H]1[C@@H]2C(=O)N1CCCCCCC1	-0.681	0.015 (inactive)	-0.216 (inactive)	0.232 (inactive)	0.915 (inactive)	0.38 (inactive)	0.27 (inactive)	-0.002 (inactive)	-0.98	0.23	0.449 (inactive)	0.723	-0.0358	-1.14 (inactive)	-0.0035 (inactive)	-0.334 (inactive)
COC(=O)[C@@]1(Cc2ccccc2)[C@H]2c3cc(C(=O)N(C)C)n(Cc4ccccc4)c3C[C@H]2CN1C(=O)c1ccccc1	-0.853	2.1 (inactive)	-1.5 (inactive)	-0.252 (inactive)	0.246 (inactive)	1.6 (inactive)	-0.656 (inactive)	-0.411 (inactive)	-1.05	0.294	0.394 (inactive)	0.225	-1.43	-5.49 (inactive)	1.54 (inactive)	0.928 (inactive)
